Source: PubChem BioAssay (NCI)
Compounds without any hit were thinned out: in the full panel of roughly 79,000, 15% have a hit. Cut-off read from the data, not from the text of the source: active = growth inhibition above about 70%; inactive = the rest.

Experiments:
[1] = NCI Yeast Anticancer Drug Screen. Data for the rad50 strain (AID 155);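 note: 0% = growth of vehicle-only cultures of the same strain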; conditions: S. cerevisiae rad50 strain growth inhibition; at 50.0 µM; hits give high values
How it was run: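 A DNA repair-deficient yeast mutant serves as the test organism; compound-induced growth inhibition is calculated against vehicle-treated cells.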

[2] = NCI Yeast Anticancer Drug Screen. Data for the mec2-1 strain (AID 157); conditions: S. cerevisiae mec2-1 strain, at 50.0 µM, hits give high values
How it was run: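 Each compound was tested on mec2-1 yeast, a strain altered in DNA damage repair or cell cycle control. Growth inhibition is reported relative to vehicle.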

[3] = NCI Yeast Anticancer Drug Screen. Data for the sgs1 mgt1 strain (AID 161);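 note: 0% = growth of cultures given vehicle only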; conditions: S. cerevisiae sgs1 mgt1 strain, at 50.0 µM, hits give high values
How it was run: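 Genetically altered yeast, compound exposure, growth inhibition relative to vehicle.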

[4] = NCI Yeast Anticancer Drug Screen. Data for the cln2 rad14 strain (AID 165);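 note: 0% = growth equal to vehicle treated cultures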; conditions: S. cerevisiae cln2 rad14 strain, at 50.0 µM, hits give high values
How it was run: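 Test compounds were added to cln2 rad14 yeast cultures; inhibition of growth was then determined by comparison with vehicle treatment.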

[5] = NCI Yeast Anticancer Drug Screen. Data for the bub3 strain (AID 167); conditions: S. cerevisiae bub3 mutant strain, at 50.0 µM, hits give high values
How it was run: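 Inhibition values come from growth of compound-treated mutant yeast normalised to vehicle-treated controls.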

[6] = NCI Yeast Anticancer Drug Screen. Data for the mlh1 rad18 strain (AID 175); conditions: S. cerevisiae mlh1 rad18 strain growth inhibition; at 50.0 µM; hits give high values
How it was run: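 Inhibition values reflect reduced growth of mutant yeast versus vehicle-treated controls following compound exposure; the mutations affect DNA damage repair.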

Measured: growth inhibition

O=CC(=O)c1ccc(Br)cc1
inactive: [1] 13.7% | [2] 19.2% | [3] 13.2% | [4] -1.05% | [5] -7.15% | [6] 19.4%

O=C(O)c1ccncc1S(=O)(=O)O
inactive: [1] -20.6% | [2] -36.2% | [3] -24.3% | [4] -8.4% | [5] -23.5% | [6] -9.9%

NNC(=O)CSCC(=O)NN
inactive: [1] -1.9% | [2] -2.05% | [3] -3.25% | [4] -9.75% | [5] 1.2% | [6] -5.35%

C=C(C)CNCC(=C)C
inactive: [1] 35.3% | [2] 14.1% | [3] -8.25% | [4] -16.8% | [5] 17.9% | [6] 21.6%

Cc1ccc(N=C2OC(=O)c3ccccc32)cc1
inactive: [1] -3.8% | [2] -4% | [3] 0.1% | [4] -39.5% | [5] 9.9% | [6] 32.7%

Cc1c(-c2ccccc2)c2ccccc2c2ccccc12
inactive: [1] -10% | [2] -15.6% | [3] -4.25% | [4] 0.1% | [5] 2.2% | [6] -14.4%

C[C@]12CCC(=O)C=C1CC[C@@H]1[C@@H]2[C@@H](O)C[C@@]2(C)[C@H]1CC[C@]2(O)C(=O)CO
inactive: [1] 12.7% | [2] 2.25% | [3] -31.6% | [4] 7% | [5] -30.1% | [6] -35%

OCC(Cl)(Cl)C(Cl)(Cl)CO
inactive: [1] 8.2% | [2] -14.5% | [3] -12.7% | [4] -0.95% | [5] -28.6% | [6] -17.8%

C(=C\c1ccc2ccc(/C=C/c3ccccc3)cc2c1)/c1ccccc1
inactive: [1] -15.2% | [2] 14.7% | [3] 12.1% | [4] -26.8% | [5] 8.25% | [6] -17.1%

O=C(Nc1cccc(Cl)c1)OCc1ccccn1
inactive: [1] 37.6% | [2] 8.15% | [3] 6.9% | [4] -21.5% | [5] -0.95% | [6] 22.1%

CCO/C([O-])=C(\C=N\S(=O)(=O)c1ccc(C)cc1)[n+]1ccc(C)cc1
inactive: [1] 13.8% | [2] 14.7% | [3] 12.2% | [4] -17.1% | [5] -4.2% | [6] 6.45%

C=C(C)C(=O)Nc1ccc(-n2[nH]c(C)c(N=Nc3ccc(N(C)C)cc3)c2=O)cc1
inactive: [1] 6.95% | [2] -5.5% | [3] -14.6% | [4] -36% | [5] -2.55% | [6] 1.85%

CC(C)(C)NC(=O)Oc1ccccc1C(N)=O
inactive: [1] 4.4% | [2] -3.45% | [3] -5.2% | [4] -78.4% | [5] 4.9% | [6] -11.7%

O=C(O)c1c(-c2ccc(Cl)cc2)c(-c2ccc(Cl)cc2)nn(CCO)c1=O
inactive: [1] 33.8% | [2] 25.8% | [3] 33.4% | [4] 7.4% | [5] 1.5% | [6] 35.6%

CCCCCCCCCCCCOP(=O)(O)OP(=O)(O)OCC1OC(n2cc(C)c(=O)[nH]c2=O)CC1O (configuration not stated)
inactive: [1] 35.4% | [2] 13.9% | [3] 47% | [4] 14.7% | [5] 14.4% | [6] 7.55%

CCCCCCCC(=O)NN(Cn1c(=S)sc2ccccc21)Cn1c(=S)sc2ccccc21
inactive: [1] 32% | [2] 9.25% | [3] 26.7% | [4] 21.7% | [5] -2.7% | [6] 6.65%

COc1cc(/C=C2\SC(=S)N(/C=C(/C#N)C(=O)c3ccc4ccccc4c3)C2=O)cc(OC)c1OC
inactive: [1] 21.3% | [2] 11.8% | [3] 53.4% | [4] 3.45% | [5] 27.2% | [6] 31.4%

NC(=O)N/N=C\CC(O)(C(F)(F)Cl)C(F)(F)Cl
inactive: [1] -33.9% | [2] -29.2% | [3] -15.6% | [4] -1.5% | [5] 3.2% | [6] -3.1%

Cc1ccc(NC=O)cc1NC=O
inactive: [1] 37.6% | [2] -1.4% | [3] 9.5% | [4] -27.1% | [5] 4.2% | [6] 15.9%

CCS(=O)(=O)Nc1ccc(NS(=O)(=O)CC)cc1
inactive: [1] 39.7% | [2] 11.3% | [3] 29.1% | [4] 16.5% | [5] 17.9% | [6] 25.4%

COc1cc(C(=O)NC2CCc3cc(OC)c(OC)c(OC)c3-c3ccc(OC)c(=O)cc32)cc(OC)c1OC (configuration not stated)
inactive: [1] 26.4% | [2] -9.65% | [3] 3% | [4] 12.2% | [5] 0.05% | [6] 5.35%

CCCC(CC)(CC)CO
inactive: [1] -21.6% | [2] -6.9% | [3] -16.4% | [4] 12.1% | [5] -10.4% | [6] -6.15%

CCOC(=O)CN(C)C#N
inactive: [1] -16.9% | [2] -33.3% | [3] -44% | [4] -5.3% | [5] -31.6% | [6] -2.15%

Cc1cc(O)c2c(c1)C(=O)c1c(-c3ccc(O)c4c3C(=O)c3c(O)c(C)cc(O)c3C4=O)ccc(O)c1C2=O
inactive: [1] -30.7% | [2] -19.8% | [3] -17.1% | [4] 9.05% | [5] -26.8% | [6] -24.4%

Brc1ccccc1-c1nnc(-c2cccc3ccccc23)o1
inactive: [1] -20.9% | [2] -59.9% | [3] -15.3% | [4] -10.8% | [5] -26.6% | [6] -23.2%

O=C1c2ccccc2OC(Cl)(c2ccccc2)C1Cl (configuration not stated)
inactive: [1] -15.1% | [2] -2.4% | [3] -7.5% | [4] -21.8% | [5] 22.7% | [6] 2%

CC1(C)CNC[C@](C)(OCc2ccccc2)N1
inactive: [1] -24.4% | [2] -29.1% | [3] -11.3% | [4] 11.2% | [5] 10.9% | [6] -4.7%

CC(=S)N=Cc1c(N)[nH]n(-c2ccccc2)c1=O
inactive: [1] -40.5% | [2] -12.8% | [3] -24.6% | [4] -0.3% | [5] -20.1% | [6] -24.5%

C1CC2CCC1CN(C1COC(N3CC4CCC(CC4)C3)CO1)C2 (configuration not stated)
inactive: [1] -5.15% | [2] 1.55% | [3] 9.7% | [4] 58.4% | [5] 4.9% | [6] -0.65%

COc1ccc(/C=N/NS(=O)(=O)c2ccc(/C=C3\NC(=O)N(C)C3=O)cc2)cc1
inactive: [1] -10.5% | [2] 22.1% | [3] -21.9% | [4] 6.5% | [5] -23.7% | [6] 27.1%

CO[C@@]12C[C@@H](C)[C@]34O[C@H]3C[C@]3(C)O[C@]43CC1=C(C)C(=O)O2
inactive: [1] 10.2% | [2] 1.2% | [3] 23.6% | [4] 7.5% | [5] 28.4% | [6] -64%

c1ccc2c(OCCSCCCCCCCCCCSCCOc3cccc4ccccc34)cccc2c1
inactive: [1] 18.9% | [2] -5.55% | [3] -2.25% | [4] 7.75% | [5] -3.6% | [6] -9.25%

NC(=O)N/N=C1\CCc2ccccc2C1
inactive: [1] 12.8% | [2] -12.3% | [3] -25.8% | [4] 22.4% | [5] -42.3% | [6] -2.8%

O=C(O)c1ccc(C(=O)c2ccccc2)c(C(=O)O)c1
inactive: [1] -4.05% | [2] -1.8% | [3] -19.3% | [4] -8.7% | [5] -62.9% | [6] -17.4%

CC1(C)CCC(C2=CC(=O)c3c(O)ccc(O)c3C2=O)O1 (configuration not stated)
inactive: [1] -8.25% | [2] -17.1% | [3] 10.5% | [4] 17.9% | [5] -12.6% | [6] -2.8%

Cc1ccc(N=Nc2ccc([N+](=O)[O-])cc2)c([N+](=O)[O-])c1
inactive: [1] 10.9% | [2] -11.2% | [3] -4.5% | [4] 17.4% | [5] 18.4% | [6] -12.6%

COc1cc2ccccc2cc1CO
inactive: [1] -4.15% | [2] -4.2% | [3] -3.8% | [4] -16.1% | [5] -22.8% | [6] -0.45%
